The source of these data is ChEMBL document CHEMBL2218924, “A broad activity screen in support of a chemogenomic map for kinase signalling research and drug discovery” (Biochem J, 2013).

Assay [1] has as its target Focal adhesion kinase 1 (Homo sapiens) (UniProt Q05397). Conditions: at 10 µM.
Assay [2] concerns the target Fibroblast growth factor receptor 1 (Homo sapiens) (UniProt P11362). Conditions: at 1 µM.
Assay [3] shares this target. To be noted: at 10 µM.
The target of assay [4] is Fibroblast growth factor receptor 2 (Homo sapiens) (UniProt P21802). Conditions: at 1 µM.
Assay [5] has the same target. To be noted: at 10 µM.
In assay [6] the target is Fibroblast growth factor receptor 3 (Homo sapiens) (UniProt P22607). Conditions: at 1 µM.
Assay [7] shares this target. Conditions: at 10 µM.
The target in assay [8] is Fibroblast growth factor receptor 4 (Homo sapiens) (UniProt P22455). To be noted: at 1 µM.
Assay [9] has the same target. To be noted: at 10 µM.
Assay [10] addresses Tyrosine-protein kinase Fer (Homo sapiens) (UniProt P16591). To be noted: at 1 µM.
For assay [11] the target is unchanged. To be noted: at 10 µM.
Assay [12] addresses Tyrosine-protein kinase Fes/Fps (Homo sapiens) (UniProt P07332). To be noted: at 1 µM.
For assay [13] the target is unchanged. To be noted: at 10 µM.
Assay [14] concerns the target Tyrosine-protein kinase Fgr (Homo sapiens) (UniProt P09769). To be noted: at 1 µM.
The target is the same in assay [15]. To be noted: at 10 µM.
The target of assay [16] is Vascular endothelial growth factor receptor 1 (Homo sapiens) (UniProt P17948). To be noted: at 1 µM.
Assay [17] shares this target. Conditions: at 10 µM.
Assay [18] deals with Receptor-type tyrosine-protein kinase FLT3 (Homo sapiens) (UniProt P36888). To be noted: at 1 µM.
Assay [19] shares this target. To be noted: at 10 µM.
Assay [20] addresses Vascular endothelial growth factor receptor 3 (Homo sapiens) (UniProt P35916). Conditions: at 1 µM.

Sequence of Receptor-type tyrosine-protein kinase FLT3 (Homo sapiens) (P36888 whole entry): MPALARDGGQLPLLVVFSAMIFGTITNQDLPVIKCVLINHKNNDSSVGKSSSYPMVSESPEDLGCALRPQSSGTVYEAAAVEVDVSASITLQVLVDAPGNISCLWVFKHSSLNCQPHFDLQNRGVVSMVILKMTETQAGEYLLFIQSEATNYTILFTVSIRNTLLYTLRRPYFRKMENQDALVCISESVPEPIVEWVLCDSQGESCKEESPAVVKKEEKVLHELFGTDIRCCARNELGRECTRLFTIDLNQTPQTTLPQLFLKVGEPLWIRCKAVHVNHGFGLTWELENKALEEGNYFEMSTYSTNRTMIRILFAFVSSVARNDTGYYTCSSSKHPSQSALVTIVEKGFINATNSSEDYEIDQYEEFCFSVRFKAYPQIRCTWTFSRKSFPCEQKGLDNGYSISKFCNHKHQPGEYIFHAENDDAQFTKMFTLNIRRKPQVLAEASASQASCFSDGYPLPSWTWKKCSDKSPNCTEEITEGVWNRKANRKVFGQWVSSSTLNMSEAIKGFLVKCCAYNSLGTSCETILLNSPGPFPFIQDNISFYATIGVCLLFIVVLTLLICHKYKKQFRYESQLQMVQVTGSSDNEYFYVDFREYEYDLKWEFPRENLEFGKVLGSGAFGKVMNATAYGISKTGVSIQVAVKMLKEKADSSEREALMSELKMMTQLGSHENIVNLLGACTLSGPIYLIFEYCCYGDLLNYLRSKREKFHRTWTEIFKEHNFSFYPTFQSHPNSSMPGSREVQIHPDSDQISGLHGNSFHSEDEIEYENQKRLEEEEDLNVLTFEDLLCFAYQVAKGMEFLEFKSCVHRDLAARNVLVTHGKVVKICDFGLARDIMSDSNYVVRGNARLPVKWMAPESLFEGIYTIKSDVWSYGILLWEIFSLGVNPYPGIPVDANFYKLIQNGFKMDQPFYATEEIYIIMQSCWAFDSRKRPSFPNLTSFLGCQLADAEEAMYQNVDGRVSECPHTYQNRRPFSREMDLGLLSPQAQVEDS
Sequence of Fibroblast growth factor receptor 4 (Homo sapiens) (P22455 22-802 limits assumed): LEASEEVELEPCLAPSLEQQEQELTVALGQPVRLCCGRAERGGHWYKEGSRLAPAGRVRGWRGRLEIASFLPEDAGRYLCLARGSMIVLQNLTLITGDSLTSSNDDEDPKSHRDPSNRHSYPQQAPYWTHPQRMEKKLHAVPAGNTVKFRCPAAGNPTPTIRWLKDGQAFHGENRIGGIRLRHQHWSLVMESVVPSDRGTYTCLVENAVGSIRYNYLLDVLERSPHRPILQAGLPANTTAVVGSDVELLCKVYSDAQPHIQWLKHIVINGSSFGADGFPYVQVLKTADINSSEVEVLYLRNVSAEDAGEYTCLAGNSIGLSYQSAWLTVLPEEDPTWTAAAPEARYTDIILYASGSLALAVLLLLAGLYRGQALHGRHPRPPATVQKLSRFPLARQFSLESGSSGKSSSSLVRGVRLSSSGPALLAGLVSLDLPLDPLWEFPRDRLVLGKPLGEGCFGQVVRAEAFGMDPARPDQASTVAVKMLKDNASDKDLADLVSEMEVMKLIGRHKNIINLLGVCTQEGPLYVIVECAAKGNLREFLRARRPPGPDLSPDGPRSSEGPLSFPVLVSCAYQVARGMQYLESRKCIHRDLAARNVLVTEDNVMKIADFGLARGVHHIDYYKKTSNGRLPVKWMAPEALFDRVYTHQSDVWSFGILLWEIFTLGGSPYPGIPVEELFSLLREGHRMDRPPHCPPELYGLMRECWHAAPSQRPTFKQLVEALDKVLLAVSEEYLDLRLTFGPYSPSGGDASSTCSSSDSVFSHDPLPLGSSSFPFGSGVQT
Sequence of Tyrosine-protein kinase Fgr (Homo sapiens) (P09769 2-529 limits assumed): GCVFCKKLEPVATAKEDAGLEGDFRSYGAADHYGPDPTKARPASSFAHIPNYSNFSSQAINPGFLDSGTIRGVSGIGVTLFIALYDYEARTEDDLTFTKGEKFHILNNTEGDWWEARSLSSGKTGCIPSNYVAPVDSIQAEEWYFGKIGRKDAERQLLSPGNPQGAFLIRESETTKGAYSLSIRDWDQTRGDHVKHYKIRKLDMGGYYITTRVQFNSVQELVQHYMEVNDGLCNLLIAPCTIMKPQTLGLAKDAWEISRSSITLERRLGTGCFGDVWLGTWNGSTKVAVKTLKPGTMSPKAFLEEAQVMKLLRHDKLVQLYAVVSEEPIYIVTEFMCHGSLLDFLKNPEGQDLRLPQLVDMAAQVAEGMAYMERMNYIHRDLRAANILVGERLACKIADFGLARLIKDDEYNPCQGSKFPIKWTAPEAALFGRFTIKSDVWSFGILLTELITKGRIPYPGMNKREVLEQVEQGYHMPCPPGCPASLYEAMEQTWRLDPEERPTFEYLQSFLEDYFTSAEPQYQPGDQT
Sequence of Tyrosine-protein kinase Fes/Fps (Homo sapiens) (P07332 whole entry): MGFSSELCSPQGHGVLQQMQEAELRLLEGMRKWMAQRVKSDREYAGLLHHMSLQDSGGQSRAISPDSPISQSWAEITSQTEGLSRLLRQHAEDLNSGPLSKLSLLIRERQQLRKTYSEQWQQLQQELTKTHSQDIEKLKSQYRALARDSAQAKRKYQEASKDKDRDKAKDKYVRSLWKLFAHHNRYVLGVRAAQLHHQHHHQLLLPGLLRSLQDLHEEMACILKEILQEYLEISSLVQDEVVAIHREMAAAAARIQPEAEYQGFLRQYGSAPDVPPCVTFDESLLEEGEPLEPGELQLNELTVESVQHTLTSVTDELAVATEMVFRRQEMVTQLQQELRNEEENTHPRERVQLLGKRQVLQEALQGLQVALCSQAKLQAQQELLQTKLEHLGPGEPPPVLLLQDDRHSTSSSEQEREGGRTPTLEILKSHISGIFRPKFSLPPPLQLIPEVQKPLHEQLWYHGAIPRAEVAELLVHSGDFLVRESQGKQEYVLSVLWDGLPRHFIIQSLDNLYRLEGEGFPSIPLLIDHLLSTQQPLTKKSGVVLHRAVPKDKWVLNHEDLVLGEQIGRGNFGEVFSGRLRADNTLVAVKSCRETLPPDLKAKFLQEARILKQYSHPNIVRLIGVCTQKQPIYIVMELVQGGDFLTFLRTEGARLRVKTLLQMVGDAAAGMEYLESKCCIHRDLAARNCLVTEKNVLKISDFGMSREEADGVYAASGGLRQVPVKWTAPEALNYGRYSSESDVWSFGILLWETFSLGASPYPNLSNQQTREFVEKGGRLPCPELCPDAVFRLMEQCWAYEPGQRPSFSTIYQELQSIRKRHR
Sequence of Focal adhesion kinase 1 (Homo sapiens) (Q05397 2-1052 limits assumed): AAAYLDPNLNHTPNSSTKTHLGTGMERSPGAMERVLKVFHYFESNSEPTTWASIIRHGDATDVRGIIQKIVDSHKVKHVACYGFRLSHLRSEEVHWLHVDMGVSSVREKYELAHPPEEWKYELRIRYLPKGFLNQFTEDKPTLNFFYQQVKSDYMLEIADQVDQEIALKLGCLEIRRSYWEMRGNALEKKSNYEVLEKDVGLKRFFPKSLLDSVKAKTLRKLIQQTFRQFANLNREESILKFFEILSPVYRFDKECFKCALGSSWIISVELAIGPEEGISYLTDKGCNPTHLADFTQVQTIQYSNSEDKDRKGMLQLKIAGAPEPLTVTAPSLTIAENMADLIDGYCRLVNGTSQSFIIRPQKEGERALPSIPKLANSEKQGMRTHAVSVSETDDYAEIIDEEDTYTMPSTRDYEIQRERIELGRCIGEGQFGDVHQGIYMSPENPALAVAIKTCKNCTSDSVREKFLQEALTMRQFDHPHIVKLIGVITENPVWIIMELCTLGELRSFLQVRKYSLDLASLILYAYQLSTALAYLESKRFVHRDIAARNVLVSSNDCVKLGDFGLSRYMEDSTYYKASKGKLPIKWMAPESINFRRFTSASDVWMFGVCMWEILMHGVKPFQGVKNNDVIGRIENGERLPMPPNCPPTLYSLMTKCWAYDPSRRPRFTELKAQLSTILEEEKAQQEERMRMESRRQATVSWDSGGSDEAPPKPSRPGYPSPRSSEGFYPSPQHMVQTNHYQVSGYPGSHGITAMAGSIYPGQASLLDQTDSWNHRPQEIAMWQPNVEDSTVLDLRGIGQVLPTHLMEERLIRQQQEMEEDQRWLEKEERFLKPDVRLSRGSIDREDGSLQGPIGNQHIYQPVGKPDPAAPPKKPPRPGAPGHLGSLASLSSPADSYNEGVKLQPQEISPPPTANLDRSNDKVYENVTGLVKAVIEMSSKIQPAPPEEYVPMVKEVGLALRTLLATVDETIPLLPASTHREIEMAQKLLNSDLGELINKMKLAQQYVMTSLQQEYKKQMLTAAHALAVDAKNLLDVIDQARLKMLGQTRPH
Sequence of Tyrosine-protein kinase Fer (Homo sapiens) (P16591 whole entry, looked up): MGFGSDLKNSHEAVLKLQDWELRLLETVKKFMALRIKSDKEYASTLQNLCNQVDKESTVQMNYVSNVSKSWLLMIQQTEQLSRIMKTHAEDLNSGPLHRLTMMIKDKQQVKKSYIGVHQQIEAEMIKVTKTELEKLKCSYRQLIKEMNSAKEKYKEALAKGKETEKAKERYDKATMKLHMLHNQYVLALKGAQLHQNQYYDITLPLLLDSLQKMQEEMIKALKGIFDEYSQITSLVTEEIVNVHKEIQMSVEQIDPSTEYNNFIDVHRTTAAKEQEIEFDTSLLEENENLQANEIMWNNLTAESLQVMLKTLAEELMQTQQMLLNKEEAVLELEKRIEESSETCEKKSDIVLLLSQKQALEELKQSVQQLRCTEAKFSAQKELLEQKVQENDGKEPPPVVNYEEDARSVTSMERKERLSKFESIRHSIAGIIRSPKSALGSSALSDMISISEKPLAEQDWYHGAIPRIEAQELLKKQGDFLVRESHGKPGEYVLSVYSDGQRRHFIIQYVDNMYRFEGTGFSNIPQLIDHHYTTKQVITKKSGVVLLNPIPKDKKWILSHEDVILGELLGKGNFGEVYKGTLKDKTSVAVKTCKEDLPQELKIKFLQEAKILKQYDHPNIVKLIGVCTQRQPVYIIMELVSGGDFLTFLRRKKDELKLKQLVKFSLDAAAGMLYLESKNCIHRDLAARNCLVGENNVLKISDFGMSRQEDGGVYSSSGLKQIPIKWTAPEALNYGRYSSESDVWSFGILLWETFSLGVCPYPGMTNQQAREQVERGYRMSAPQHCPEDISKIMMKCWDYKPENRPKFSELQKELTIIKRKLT

One may read the residual activity as the signal under treatment as a percentage of the control signal. As to `NC(=O)c1ccc2[nH]c(-c3ccc(Oc4ccc(Cl)cc4)cc3)nc2c1`, the residual activity worked out at 65% in [1]; 118% in assay [2]; 101% in assay [3]; 108% in [4]; 103% in assay [5]; 129% in [6]. Also, the residual activity in assay [7] is 132%; in [8], 123%; in assay [9] it was 126%; in assay [10] it was 95%; in assay [11] it was 89%; in assay [12], 97%. Further, the residual activity in assay [13] was 87%; in assay [14], 99%; in assay [15], 90%; in [16], 82%; in assay [17], 39%; in assay [18], 65%. Besides, the residual activity in assay [19] was found to be 27%; in assay [20] it was 69%.

For `COc1ccc(S(=O)(=O)N(CCO)c2ccccc2CN(C)C/C=C/c2ccc(Cl)cc2)cc1`, the residual activity in assay [1] is 70%; in assay [2], 108%; in assay [3], 64%; in assay [4], 110%; in assay [5], 81%; in assay [6], 125%. Further, the residual activity was 89% in assay [7]; 129% in [8]; 92% in [9]; 94% in assay [10]; 91% in [11]; 96% in assay [12]. The residual activity in assay [13] was 89%; in assay [14] it was 95%; in assay [15], 80%; in assay [16] it was 100%; in [17], 92%; in [18], 104%. Besides, the figures for the residual activity in assay [19] and in [20] were 62% and 90%, respectively.

Consider `CC[n+]1c(/C=C/N(C)c2ccccc2)n(-c2ccccc2)c2ccc(-c3nc4ccccc4s3)cc21`, for which the residual activity worked out at 80% in assay [1]; 99% in assay [2]; 55% in assay [3]; 93% in assay [4]; 123% in [5]; 105% in assay [6]. For the same compound, the residual activity amounted to 104% in [7]; 101% in assay [8]; 84% in [9]; 116% in assay [10]; 59% in assay [11]; 121% in assay [12]. Besides, the residual activity in assay [13] was found to be 105%; in [14], 98%; in assay [15] it was 88%; in assay [16], 105%; in assay [17], 83%; in [18], 77%. In addition, the results for the residual activity in [19] and in assay [20] were 26% and 89%, respectively.

As for `O=C1NC(=O)/C(=C/c2ccc3c(c2)OC(F)(F)O3)S1`, the residual activity in assay [1] was 95%; in assay [2] it was 116%; in [3] it was 99%; in assay [4] it was 92%; in [5], 101%; in assay [6], 111%. For the same compound, the residual activity in assay [7] is 112%; in assay [8], 116%; in [9], 94%; in assay [10], 107%; in assay [11] it was 86%; in assay [12] it was 128%. In addition, the residual activity in [13] is 90%; in assay [14] it was 105%; in assay [15], 101%; in assay [16] it was 92%; in [17], 85%; in [18], 89%. Besides, the figures for the residual activity in [19] and in [20] were 83% and 98%, respectively.

Consider `COc1ccc(CNc2nc(N(CCO)CCO)nc3c2ncn3C(C)C)cc1`, for which the residual activity amounted to 64% in assay [1]; 89% in [2]; 67% in assay [3]; 101% in assay [4]; 80% in [5]; 103% in [6]. Besides, the residual activity was 109% in [7]; 116% in assay [8]; 104% in [9]; 91% in [10]; 86% in assay [11]; 62% in assay [12]. Further, the residual activity was 23% in assay [13]; 77% in [14]; 85% in [15]; 88% in [16]; 55% in [17]; 85% in assay [18]. For the same compound, the results for the residual activity in [19] and in assay [20] were 74% and 62%, respectively.

With `Cc1ccc(NC2=CC(=O)c3sc(C)nc3C2=O)cc1`, the residual activity stood at 99% in assay [1]; 106% in assay [2]; 112% in assay [3]; 100% in assay [4]; 92% in assay [5]; 107% in [6]. Further, the residual activity was 118% in assay [7]; 101% in assay [8]; 90% in assay [9]; 92% in assay [10]; 96% in assay [11]; 97% in assay [12]. In addition, the residual activity came to 104% in [13]; 90% in [14]; 109% in [15]; 96% in assay [16]; 91% in assay [17]; 85% in assay [18]. The residual activity in assay [19] is 81%; in assay [20], 95%.

`CC(C)n1cnc2c(NCc3ccccc3)nc(NCCCO)nc21`: the residual activity in assay [1] came to 57%; in assay [2] it was 104%; in assay [3], 65%; in assay [4], 111%; in [5] it was 87%; in assay [6], 111%. The residual activity was found to be 93% in assay [7]; 104% in [8]; 81% in assay [9]; 102% in assay [10]; 103% in assay [11]; 94% in assay [12]. The residual activity in [13] is 51%; in assay [14], 103%; in assay [15], 103%; in assay [16], 94%; in [17] it was 87%; in assay [18], 89%. The residual activity turned out to be 78% in [19] and 87% in assay [20].

Take `O=C1NC(=O)c2cc(Nc3ccc(F)cc3)c(Nc3ccc(F)cc3)cc21`: the residual activity in [1] was determined as 89%; in assay [2] it was 85%; in assay [3], 135%; in assay [4] it was 101%; in assay [5], 82%; in assay [6], 114%. For the same compound, the residual activity came to 103% in assay [7]; 142% in assay [8]; 93% in assay [9]; 109% in assay [10]; 86% in assay [11]; 112% in assay [12]. In addition, the residual activity in assay [13] was 69%; in assay [14], 89%; in [15], 44%; in assay [16] it was 77%; in assay [17], 66%; in assay [18], 107%. Besides, the residual activity in assay [19] came to 73%; in assay [20], 84%.

On to `CCC(=O)Nc1ccc2ncnc(Nc3cccc(Br)c3)c2c1`, for which the residual activity in assay [1] was 95%; in assay [2] it was 108%; in assay [3] it was 84%; in assay [4] it was 105%; in assay [5], 99%; in [6] it was 118%. The residual activity was determined as 123% in assay [7]; 120% in assay [8]; 100% in assay [9]; 106% in [10]; 91% in assay [11]; 115% in [12]. Further, the residual activity in assay [13] is 78%; in [14] it was 102%; in [15], 76%; in [16] it was 86%; in assay [17], 83%; in assay [18], 120%. The residual activity in [19] stood at 107%; in assay [20], 85%.

For the compound `N#CC(C#N)=C(N)/C(C#N)=C/c1ccc(O)cc1`, the residual activity was 97% in assay [1]; 100% in assay [2]; 75% in [3]; 99% in assay [6]; 135% in [8]; 91% in assay [13]. Also, the residual activity in assay [15] amounted to 96%; in [16] it was 96%; in [17] it was 90%; in [18], 100%; in [19], 86%; in assay [20], 94%.

For the compound `COc1cc2ncnc(Nc3ccc(NC(=O)c4ccccc4)cc3)c2cc1OC`, the residual activity in assay [1] is 75%; in assay [5], 92%; in [9] it was 82%; in assay [10], 111%; in assay [11] it was 94%; in assay [13], 90%. The residual activity in [14] worked out at 71%; in assay [15], 25%; in assay [16], 101%; in [17], 72%; in assay [18], 97%; in assay [19], 92%. For the same compound, the residual activity in assay [20] turned out to be 76%.

For `c1ccc(-c2n[nH]c3c2oc2ccccc23)cc1`, the residual activity in assay [1] worked out at 76%; in assay [2], 90%; in assay [3], 36%; in [5], 52%; in assay [6], 98%; in [7] it was 59%. In addition, the residual activity was found to be 49% in [15]; 13% in [16]; 1% in assay [17]; 6% in assay [18]; 0% in [19]; 3% in assay [20].

In the case of `Cc1cc2ncc(-c3ccccc3)nc2cc1C`, the residual activity in assay [1] stood at 92%; in assay [2], 86%; in assay [3], 101%; in assay [5], 102%; in [6] it was 85%; in [7], 95%. Besides, the residual activity stood at 134% in assay [8]; 93% in [9]; 107% in assay [12]; 93% in assay [13]; 91% in assay [15]; 85% in assay [16]. The residual activity in assay [17] came out at 83%; in assay [18], 47%; in [19], 25%; in assay [20], 58%.

For `O=c1c2ccccc2[nH]c(=S)n1CCN1CCC(=C(c2ccc(F)cc2)c2ccc(F)cc2)CC1`, the residual activity in [1] was found to be 81%; in [2], 83%; in assay [3] it was 49%; in [4], 119%; in [5], 62%; in assay [6] it was 123%. The residual activity is 78% in assay [7]; 81% in assay [9]; 109% in assay [10]; 89% in assay [11]; 117% in assay [12]; 93% in assay [13]. Besides, the residual activity worked out at 110% in [14]; 91% in [15]; 97% in [16]; 98% in assay [17]; 81% in [18]; 57% in assay [19]. The residual activity in assay [20] was determined as 89%.

With `COc1cccc(-c2cc(=O)c3ccccc3o2)c1N`, the residual activity in assay [1] was found to be 116%; in assay [2], 143%; in [3], 105%; in assay [4], 102%; in assay [5], 92%; in [6], 100%. The residual activity amounted to 99% in [7]; 128% in assay [8]; 98% in assay [9]; 107% in [10]; 101% in assay [11]; 94% in [12]. Also, the residual activity in assay [13] is 107%; in assay [14] it was 97%; in assay [15], 100%; in [16], 101%; in assay [17], 92%; in [18], 87%. The residual activity in assay [19] was determined as 85%; in assay [20] it was 95%.
